Screening data deposited in PubChem BioAssay by The Scripps Research Institute Molecular Screening Center.
NR2F2 inh: NR2F2 transcriptional activity inhibitors, primary screen, cell-based, luciferase reporter, HEK293T, luminescence. 370,000 tested, 0.7% active. COUP transcription factor 2 (Homo sapiens), P24468. HEK293T NGFI-A luciferase reporter. inhibition, % at 8.6 µM;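 active = inhibition above a per-plate cutoff, mean inhibition of test wells between control levels plus 3 SD, cut at about 38% in these data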;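 also: cells cotransfected with COUP-TFII expression vector driving the NGFI-A reporter; 0% = median of COUP-TF2 test wells and 100% = reporter-only cells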
NCOA1 inh: SRC1 coactivator transcriptional activity inhibitors, primary screen, cell-based, luminescence; inhibition, % at 3.6 µM; 360,000 tested, 0.12% active; HEK293 GAL4-SRC1 luciferase reporter;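 active = inhibition above the campaign mean plus 3 SD, with each screening campaign given its own cutoff, cut at about 60% in these data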;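 also: 0% = DMSO treated cells and 100% = gossypol at 36 µM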
SRC3 inh: SRC3 coactivator transcriptional activity inhibitors, primary screen, cell-based, luminescence; Nuclear receptor coactivator 3 (Homo sapiens), Q9Y6Q9; HEK293 GAL4-SRC3 luciferase reporter; inhibition, % at 3.6 µM; 360,000 tested, 0.17% active; AID 588352, 2011;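 active = inhibition above a per-campaign cutoff, the mean of all compounds plus 3 SD, cut at about 60% in these data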;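 also: 0% = DMSO-treated cells and 100% = gossypol-treated cells at 36 µM; higher means less SRC3-driven luciferase light from the GAL4 reporter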
SRC2 inh: inhibition of GAL4-SRC2 driven luciferase reporter, primary screen, SRC2 inhibitor project, cell-based, luminescence; inhibition, % at 9 µM; 370,000 tested, 0.17% active; AID 651957, 2012; HEK293 GAL4-SRC2 luciferase reporter;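 active = inhibition above the mean inhibition of all tested compounds plus 3 SD, set per campaign, cut at about 52% in these data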;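 also: 0% = DMSO treated cells and 100% = cells given Gossypol at 36 µM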
Target sequence (Q15596 whole entry, looked up, the tested form may be a part): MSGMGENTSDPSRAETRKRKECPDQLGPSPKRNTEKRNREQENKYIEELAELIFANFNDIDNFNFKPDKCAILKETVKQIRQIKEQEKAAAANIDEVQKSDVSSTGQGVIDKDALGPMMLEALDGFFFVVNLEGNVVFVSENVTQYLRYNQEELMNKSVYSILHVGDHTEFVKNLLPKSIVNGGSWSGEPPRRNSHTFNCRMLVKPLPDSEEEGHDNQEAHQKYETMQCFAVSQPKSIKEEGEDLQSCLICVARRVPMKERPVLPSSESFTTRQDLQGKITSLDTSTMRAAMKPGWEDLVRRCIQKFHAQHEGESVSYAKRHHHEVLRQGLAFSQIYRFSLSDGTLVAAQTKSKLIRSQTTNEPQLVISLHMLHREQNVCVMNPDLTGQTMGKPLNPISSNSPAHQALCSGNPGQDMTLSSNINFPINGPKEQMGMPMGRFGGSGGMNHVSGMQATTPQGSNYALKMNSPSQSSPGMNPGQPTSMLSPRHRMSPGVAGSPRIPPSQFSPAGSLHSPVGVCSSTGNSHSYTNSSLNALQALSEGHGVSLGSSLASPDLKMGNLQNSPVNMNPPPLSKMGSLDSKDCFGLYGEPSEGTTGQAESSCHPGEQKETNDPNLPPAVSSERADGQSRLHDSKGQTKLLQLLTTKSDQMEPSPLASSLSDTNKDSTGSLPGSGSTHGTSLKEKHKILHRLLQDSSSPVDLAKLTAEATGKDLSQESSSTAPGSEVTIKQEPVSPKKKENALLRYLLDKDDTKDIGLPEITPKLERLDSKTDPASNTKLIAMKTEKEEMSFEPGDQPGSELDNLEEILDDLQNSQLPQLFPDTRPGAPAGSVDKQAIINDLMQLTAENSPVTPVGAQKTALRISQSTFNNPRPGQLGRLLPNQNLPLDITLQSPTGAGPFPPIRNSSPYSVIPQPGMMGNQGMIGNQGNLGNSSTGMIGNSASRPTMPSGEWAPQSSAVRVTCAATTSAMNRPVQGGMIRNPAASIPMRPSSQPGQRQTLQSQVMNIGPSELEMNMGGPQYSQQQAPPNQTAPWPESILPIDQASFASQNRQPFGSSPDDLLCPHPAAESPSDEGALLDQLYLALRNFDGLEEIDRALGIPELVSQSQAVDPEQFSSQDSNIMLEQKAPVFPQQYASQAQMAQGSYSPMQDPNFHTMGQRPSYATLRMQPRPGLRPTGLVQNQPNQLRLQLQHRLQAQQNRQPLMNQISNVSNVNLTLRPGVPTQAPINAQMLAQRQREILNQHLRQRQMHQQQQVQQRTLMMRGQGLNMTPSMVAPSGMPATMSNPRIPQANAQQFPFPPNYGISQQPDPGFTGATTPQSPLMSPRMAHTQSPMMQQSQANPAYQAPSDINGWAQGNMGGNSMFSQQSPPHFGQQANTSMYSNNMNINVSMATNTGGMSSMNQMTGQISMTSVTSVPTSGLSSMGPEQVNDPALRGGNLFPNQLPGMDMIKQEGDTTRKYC
NR5A2 inv ag: LRH-1 (NR5A2) inverse agonists, primary screen, cell-based, luminescence, HEK293T, StAR-luciferase reporter. Nuclear receptor subfamily 5 group A member 2 (Homo sapiens), O00482. LRH-1 transfected, 24 h. inhibition, % at 3.6 µM. 360,000 tested, 0.13% active;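 active = inhibition above the mean inhibition of all tested compounds plus 3 SD, cut at about 73% in these data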;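 also: 0% = DMSO wells and 100% = reporter-only cells lacking LRH-1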
VP16 Luc counter: Gal4-VP16 luciferase reporter inhibitors, counter-screen for COUP-TFII antagonist project, cell-based, luminescence, HEK293 | shares compounds with NR2F2 inh | inhibition, % at 8.5 µM | 2,500 tested, 25% active | AID 687007, 2013; in the data active = inhibition above about 13%
NR2F2 inh conf: NR2F2 transcriptional activity inhibitors, confirmation, cell-based, luciferase reporter, HEK293, triplicate; shares compounds with NR2F2 inh; HEK293 NGFI-A luciferase reporter, luminescence; inhibition, % at 8.5 µM; 2,500 tested, 45% active;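 active = mean inhibition over three repeats above a set limit taken from the earlier primary screen, cut at about 38% in these data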;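 also: 100% = cells given the luciferase reporter alone without the COUP-TF2 vector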
* = called active by the depositor; . = no result given. The list is not random: actives were taken first. Their share in the collection is about 0.81%.

SMILES | NR2F2 inh | NCOA1 inh | SRC3 inh | SRC2 inh | NR5A2 inv ag | VP16 Luc counter | NR2F2 inh conf
Cc1ccc(S(=O)(=O)N2CCCC(C(=O)N3CCCc4ccccc43)C2)cc1 (stereo not drawn) | -5 | 2 | 4 | -3 | -11 | . | .
Cc1cc(C(=O)Nc2ccc(Cl)cc2)c(C)n1-c1ccccc1 | 86* | 85* | 86* | 76* | 83* | 81* | 99*
Cc1ccc(-n2nnnc2Sc2ccc(S(=O)(=O)NCCN(C)C)cc2[N+](=O)[O-])cc1 | -9 | 18 | 67* | 50 | 36 | . | .
Cc1ccc(NC(=O)c2cc(S(=O)(=O)NCC3CCCO3)ccc2F)cc1 (stereo not drawn) | -9 | -4 | -4 | 2 | -14 | . | .
CN(C)S(=O)(=O)c1cccc(C(=O)NCC(=O)NC2CCN(Cc3ccccc3)CC2)c1 | -6 | -3 | -24 | -20 | 1 | . | .
Cc1cccc2cc(-c3ccccc3)c(-c3ccccc3)c[n+]12 | 64* | 42 | 41 | 20 | 53 | 2 | 44*
C=CCN(C(=O)[C@@H](C)[C@@H](O)c1ccc2ccccc2c1)c1ccccc1 | 10 | . | . | -27 | . | . | .
Cc1ccc(S(=O)(=O)NCC2CCC(C(=O)NC3CCCCC3)CC2)cc1 (stereo not drawn) | 5 | -3 | -15 | -20 | -1 | . | .
COc1ccc(CCNC(=O)c2cccc(C(=O)NCCc3ccc(OC)cc3)n2)cc1 | 5 | -12 | 8 | -2 | 0 | . | .
CCCOc1ccc(Cn2cnc3ccccc32)cc1 | 38* | 0 | 15 | 17 | 45 | -17 | 20
Cc1ccc(/C=C/c2ccc(N(C)C)cc2)[n+](C)c1 | 65* | 42 | 49 | -15 | 59 | -6 | 55*
Cc1onc(-c2ccccc2)c1C(=O)NC(=S)NNC(=O)c1ccc(O)cc1O | 50* | 64* | 73* | 23 | 89* | 15* | 54*
Cc1ccc(C2CN(CCC(N)=O)C(=O)CO2)cc1 (stereo not drawn) | -8 | -16 | -12 | 4 | -6 | . | .
NCCNC(=O)c1c(NC(=O)c2ccccc2)sc2c1CCCC2 | -5 | -32 | -36 | -45 | -14 | . | .
CCOC(=O)[C@]12CCCC=C1N(CCCOC)C(=O)[C@@H]2CC(=O)N1CCCC1 | -12 | . | . | 26 | . | . | .
CC(/C=C1\SC(=O)N(CCCC(=O)O)C1=O)=C\c1ccccc1 | 92* | 26 | 42 | 93* | 20 | 92* | 100*
COC1CC(C)C(OC)c2cc(O)cc(c2O)NC(=O)C(C)=CC=CC(C)C(OC(N)=O)C(C)=CC(C)C1OC (stereo not drawn) | -23 | 34 | 55 | 11 | 23 | . | .
N/C(=N\OC(=O)c1ccc2ccccc2c1)c1ccncc1 | -48 | -126 | -116 | -56 | -181 | . | .
CC(C)(C)C(=O)Nc1ccc(N=Nc2ccccc2)cc1 | 66* | 52 | 51 | 46 | 38 | -9 | 60*
O=C(Nc1ccc(-c2nc3ccccc3o2)c(O)c1)c1cc(-n2cnnc2)ccc1Cl | 44* | 18 | 21 | 27 | 21 | -8 | 17
CC(=O)NC1C(=O)N(Cc2ccccc2)c2ccc(Br)cc21 (stereo not drawn) | 38* | -17 | 24 | 10 | 10 | 1 | 13
CCCS(=O)(=O)NC(=O)C1(C)CCCN(C(=O)c2cc(F)ccc2C)C1 (stereo not drawn) | -7 | 15 | -10 | 10 | 9 | . | .
CCSc1nc2ccccc2n1C(=O)/C=C/c1ccc(OC)c(OC)c1 | 58* | -5 | 24 | 32 | -4 | 13 | 67*
O=C(CCCc1nc(-c2ccccc2)no1)NC1CCCC1 | -4 | -17 | 7 | 10 | 3 | . | .
NS(=O)(=O)c1ccc(NC(=S)N2CCN(c3ccc(Cl)c(Cl)c3)CC2)cc1 | 38* | 1 | 27 | -4 | 14 | 13* | 24
Cc1cc(C(=O)COC(=O)c2ccccc2Br)c(C)n1CC1CCCO1 (stereo not drawn) | 90* | 82* | 84* | 82* | 82* | 85* | 101*
Cc1cc(Br)c(S(=O)(=O)NCc2ccncc2)cc1C | 54* | 13 | 11 | 15 | 33 | 8 | 47*
